Screening results deposited in PubChem BioAssay by several laboratories.
This is a sample that favours compounds with a hit; in the whole collection about 3.6% have one here.
MazF activator: MazEF (E. coli) toxin RNase activation; FAM/BHQ RNA-DNA oligo cleavage fluorescence, 5 h; activation, % at 20 µM; hit rate 0.32% among 350,000; AID 504720; in the data active = activation above about 50%
Target sequence (P0AE70 whole entry, looked up): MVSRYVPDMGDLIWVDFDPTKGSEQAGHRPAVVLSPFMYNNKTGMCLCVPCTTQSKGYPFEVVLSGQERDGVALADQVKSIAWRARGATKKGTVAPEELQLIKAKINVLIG
Bead autofluor: compound fluorescence in toxin protease inhibitor counterscreen; compound autofluorescence counterscreen, microsphere flow cytometry; hits give high values; fluorescence intensity (test concentration not listed); hit rate 3.1% among 360,000; in the data active = fluorescence intensity above about 16000; inconclusive = no clear call, values can overlap the other calls
BoNT-F LC inh: inhibitors of Botulinum neurotoxin F light chain protease. Multiplex microsphere protease cleavage assay, flow cytometry. inhibition, % at 10 µM. hit rate 0.22% among 360,000. AID 588497; in the data active = inhibition above about 35%, passing the limit was not always enough; inconclusive = no clear call, values can overlap the other calls; note: plate controls were buffer without enzyme for full effect and enzyme alone for no effect
BoNT-A LC inh2: inhibitors of Botulinum neurotoxin A light chain protease; multiplex microsphere protease substrate cleavage, flow cytometry; inhibition, % at 10 µM; hit rate 0.17% among 360,000; note: plate controls were buffer without enzyme for full effect and enzyme alone for no effect
Anthrax LF prot: inhibitors of Bacillus anthracis lethal factor protease. AID 588501. multiplex microsphere protease cleavage assay, LF. P15917. inhibition, % at 10 µM. hit rate 0.12% among 360,000; note: plate controls were buffer without enzyme for full effect and enzyme alone for no effect
Numbers without * were called inactive; ? = inconclusive; . = not tested or not shown. Cut-off read from the data, not from the text of the source, unless noted: active = inhibition above about 30%; inconclusive = no clear call, values can overlap the other calls; inactive = below that.

SMILES	MazF activator	Bead autofluor	BoNT-F LC inh	BoNT-A LC inh2	Anthrax LF prot
COc1ccc(/C=N/n2cnnc2)cc1COc1ccccn1	0	23503*	-1	-1	-1
O=C(Nc1ccc(F)cc1)c1cccnc1N1CCCCC1	-2	21821*	-5	-4	1
OC(c1ccccc1)(c1nc(-c2ccc3c(c2)OCO3)cs1)C(F)(F)F (stereo not given)	.	3181	2	0	-3
COc1ccc(CN2C(=O)C(CC(=O)NC3CCCCC3)CC(C(=O)N(C)C)=C2C)cc1 (stereo not given)	4	3578	-2	0	2
COc1ccc2c(C)cc(SCC#N)nc2c1	11	16543*	-3	2	-2
COc1cc(OC)c(C(=O)N/N=C/c2ccoc2)cc1OC	-1	4961	7	-4	1
COc1ccccc1NC(=O)Cc1csc(NC(=S)Nc2ccccc2)n1	3	20382*	-5	-2	1
COc1ccccc1CNC(=O)C1CCN(C(=O)N(C)C)CC1	-6	20518*	1	0	-2
Cc1ccc(S(=O)(=O)Nc2ccccc2C(=O)N2CCCCC2)cc1	-5	6147	3	2	-3
CC(NC(=O)c1cccnc1)c1ccc2c(c1)OCO2 (stereo not given)	4	16408*	-2	?	-1
O=C(NCCO)c1cccc(-c2cnc3cccnn23)c1	.	3861	-8	0	5
CCN(C(=O)COC(=O)CCCOc1ccc(Cl)cc1C)c1c(N)n(Cc2ccccc2)c(=O)[nH]c1=O	3	3170	-11	-1	0
CN(Cc1nc(-c2ccncc2)no1)S(=O)(=O)c1ccc(Cl)cc1	3	21129*	3	2	-4
Cc1ccc([N+](=O)[O-])cc1N=C(c1ccc([N+](=O)[O-])cc1)N1CCOCC1	7	2108	-9	-1	0
COc1ccc(C(=O)CSc2nnc(-c3cccnc3)n2Cc2ccco2)cc1	0	10586	4	0	-6
O=C(CCN1CCN(c2ccccc2)CC1)NNC(=O)c1ccccc1	-9	3992	-4	0	0
CN(C)c1ccc(/C=N/NC(=O)C(O)(c2ccccc2)c2ccccc2)o1	-4	16827*	-1	?	-2
O=C(OCc1ccccc1)c1c(-c2ccccc2)oc2c1C(OCCO)CCC2 (stereo not given)	.	5249	3	0	-6
CCNC(=O)C/C(C)=N/NC(=O)C(=O)Nc1ccc(CC)cc1	0	4095	-2	0	-4
Cn1cccc1C(=O)OCc1cc(-c2ccco2)on1	3	8385	-2	-2	-1
Cn1c(=O)oc2cc(S(=O)(=O)NCCC(=O)N3CCc4ccccc43)ccc21	-1	21642*	6	?	-2
O=C(Nc1ccc(S(=O)(=O)N2CCN(Cc3ccccc3)CC2)cc1)c1cnccn1	0	16875*	-6	-2	-3
Cc1ccc(NC(=O)C2CCN(S(=O)(=O)c3ccc(F)cc3)CC2)cc1	14	23704*	-4	-1	-1
O=C1c2cc(S(=O)(=O)NCCCO)ccc2-c2ccc(S(=O)(=O)NCCCO)cc21	3	21753*	1	3	-1
O=C(c1cccs1)N(Cc1cccc(Cl)c1)C1CCS(=O)(=O)C1 (stereo not given)	0	21176*	-3	?	0
SMILES	MazF activator	Bead autofluor	BoNT-F LC inh	BoNT-A LC inh2	Anthrax LF prot
O=C(NC1CCCCCC1)C1C2C=CC3(CN(Cc4cccnc4)C(=O)C13)O2 (stereo not given)	13	6194	2	0	-5
CN(Cc1nc(-c2ccncc2)no1)S(=O)(=O)c1ccc(Br)cc1	2	2858	-4	0	-1
O=C(C1CCCCC1)N1CCC(c2nc3ccccc3[nH]2)CC1	5	7753	-1	0	-3
Cc1ccc(NC(=O)CSc2nnc(CCNC(=O)OC(C)(C)C)o2)c(C)c1	-2	9877	-3	0	8
Cc1ccc(-c2ccc(=O)[nH]n2)cc1	4	21252*	-3	-2	1
CCCC1=C(C(=O)OCC)C2(C(=O)Nc3ccccc32)C(C#N)=C(N)O1 (stereo not given)	7	22790*	-1	-1	0
Cc1ccc(CNC(=O)C2CCCN(Cc3cnn(-c4ccccc4)c3-n3cccc3)C2)cc1 (stereo not given)	-17	21776*	-3	?	-4
CCc1nnc2sc(-c3ccc(NC(=O)c4ccco4)cc3)nn12	1	16661*	-3	-2	-1
CC(=O)NCCn1ccc2ccccc21	6	2365	-8	0	3
CC(C)(C)C(=O)Nc1nnc([C@H]2C[C@H](O)[C@@H](CO)O2)s1	.	2928	7	0	-3
COc1ccc(-c2cncc3nccn23)cc1OC	.	4079	-3	-1	-8
